What was measured:
[1] = biological target: T1, Ephrin type-A receptor 3 (Homo sapiens) (UniProt P29320); conditions: at 10 µM
T1 sequence (whole entry): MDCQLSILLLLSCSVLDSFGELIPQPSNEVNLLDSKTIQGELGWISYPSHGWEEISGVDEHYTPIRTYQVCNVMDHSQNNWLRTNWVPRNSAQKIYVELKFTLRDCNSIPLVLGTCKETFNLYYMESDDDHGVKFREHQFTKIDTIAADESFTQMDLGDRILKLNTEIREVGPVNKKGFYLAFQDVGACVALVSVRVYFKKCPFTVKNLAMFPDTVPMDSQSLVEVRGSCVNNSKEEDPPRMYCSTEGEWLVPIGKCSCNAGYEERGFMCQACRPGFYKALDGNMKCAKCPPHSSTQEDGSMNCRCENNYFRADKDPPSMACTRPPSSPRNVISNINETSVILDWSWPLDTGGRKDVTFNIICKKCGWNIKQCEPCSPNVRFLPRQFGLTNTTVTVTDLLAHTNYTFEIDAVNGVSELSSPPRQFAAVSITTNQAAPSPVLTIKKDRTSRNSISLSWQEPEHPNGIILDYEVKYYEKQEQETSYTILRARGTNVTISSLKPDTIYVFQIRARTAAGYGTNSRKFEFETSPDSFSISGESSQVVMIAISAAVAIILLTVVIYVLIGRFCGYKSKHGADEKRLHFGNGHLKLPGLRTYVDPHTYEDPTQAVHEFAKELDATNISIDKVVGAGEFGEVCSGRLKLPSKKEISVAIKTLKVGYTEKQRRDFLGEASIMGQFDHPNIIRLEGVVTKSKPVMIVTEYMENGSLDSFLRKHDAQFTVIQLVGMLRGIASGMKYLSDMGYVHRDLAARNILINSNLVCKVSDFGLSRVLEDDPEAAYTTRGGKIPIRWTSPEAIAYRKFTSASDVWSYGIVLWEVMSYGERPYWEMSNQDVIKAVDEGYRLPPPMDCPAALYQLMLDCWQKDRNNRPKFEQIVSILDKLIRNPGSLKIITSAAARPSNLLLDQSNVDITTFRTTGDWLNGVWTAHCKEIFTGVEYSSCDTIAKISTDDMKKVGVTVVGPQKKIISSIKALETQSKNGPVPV

[2] = biological target: Ephrin type-A receptor 4 (Homo sapiens) (UniProt P54764); conditions: at 1 µM
[3] = biological target: Ephrin type-A receptor 4 (Homo sapiens) (UniProt P54764); conditions: at 10 µM
[4] = biological target: Ephrin type-A receptor 5 (Homo sapiens) (UniProt P54756); conditions: at 1 µM
[5] = biological target: Ephrin type-A receptor 5 (Homo sapiens) (UniProt P54756); conditions: at 10 µM
[6] = biological target: Ephrin type-A receptor 7 (Homo sapiens) (UniProt Q15375); conditions: at 1 µM
[7] = biological target: Ephrin type-A receptor 7 (Homo sapiens) (UniProt Q15375); conditions: at 10 µM
[8] = biological target: T2, Ephrin type-A receptor 8 (Homo sapiens) (UniProt P29322); conditions: at 1 µM
T2 sequence (whole entry): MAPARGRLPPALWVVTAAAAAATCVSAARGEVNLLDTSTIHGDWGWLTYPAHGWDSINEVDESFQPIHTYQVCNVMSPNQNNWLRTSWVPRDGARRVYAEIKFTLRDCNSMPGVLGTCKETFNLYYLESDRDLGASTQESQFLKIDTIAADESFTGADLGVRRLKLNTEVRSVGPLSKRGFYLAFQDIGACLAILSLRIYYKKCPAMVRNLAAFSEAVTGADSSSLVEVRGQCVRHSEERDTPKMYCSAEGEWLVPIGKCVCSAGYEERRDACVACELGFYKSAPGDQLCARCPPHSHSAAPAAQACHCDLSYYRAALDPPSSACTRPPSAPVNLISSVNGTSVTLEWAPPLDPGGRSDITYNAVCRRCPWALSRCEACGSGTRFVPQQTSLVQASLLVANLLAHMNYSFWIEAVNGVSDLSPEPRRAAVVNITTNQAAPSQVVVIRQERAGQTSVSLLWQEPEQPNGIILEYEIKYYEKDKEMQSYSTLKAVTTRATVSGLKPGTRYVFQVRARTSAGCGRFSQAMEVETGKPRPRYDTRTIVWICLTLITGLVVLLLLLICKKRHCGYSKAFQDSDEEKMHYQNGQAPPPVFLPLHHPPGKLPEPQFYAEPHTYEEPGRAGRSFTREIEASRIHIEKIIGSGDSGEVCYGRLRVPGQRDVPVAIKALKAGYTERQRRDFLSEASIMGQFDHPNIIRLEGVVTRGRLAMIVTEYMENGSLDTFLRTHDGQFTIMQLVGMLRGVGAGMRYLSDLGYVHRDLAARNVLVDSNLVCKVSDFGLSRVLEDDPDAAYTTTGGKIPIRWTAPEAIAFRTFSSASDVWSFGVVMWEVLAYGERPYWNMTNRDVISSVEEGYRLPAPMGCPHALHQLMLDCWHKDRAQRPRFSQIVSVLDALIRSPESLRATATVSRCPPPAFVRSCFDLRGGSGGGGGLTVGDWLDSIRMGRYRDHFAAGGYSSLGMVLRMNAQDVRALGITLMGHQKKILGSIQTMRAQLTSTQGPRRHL

[9] = biological target: T2, Ephrin type-A receptor 8 (Homo sapiens); conditions: at 10 µM
[10] = biological target: T3, Ephrin type-B receptor 1 (Homo sapiens) (UniProt P54762); conditions: at 1 µM
T3 sequence (whole entry): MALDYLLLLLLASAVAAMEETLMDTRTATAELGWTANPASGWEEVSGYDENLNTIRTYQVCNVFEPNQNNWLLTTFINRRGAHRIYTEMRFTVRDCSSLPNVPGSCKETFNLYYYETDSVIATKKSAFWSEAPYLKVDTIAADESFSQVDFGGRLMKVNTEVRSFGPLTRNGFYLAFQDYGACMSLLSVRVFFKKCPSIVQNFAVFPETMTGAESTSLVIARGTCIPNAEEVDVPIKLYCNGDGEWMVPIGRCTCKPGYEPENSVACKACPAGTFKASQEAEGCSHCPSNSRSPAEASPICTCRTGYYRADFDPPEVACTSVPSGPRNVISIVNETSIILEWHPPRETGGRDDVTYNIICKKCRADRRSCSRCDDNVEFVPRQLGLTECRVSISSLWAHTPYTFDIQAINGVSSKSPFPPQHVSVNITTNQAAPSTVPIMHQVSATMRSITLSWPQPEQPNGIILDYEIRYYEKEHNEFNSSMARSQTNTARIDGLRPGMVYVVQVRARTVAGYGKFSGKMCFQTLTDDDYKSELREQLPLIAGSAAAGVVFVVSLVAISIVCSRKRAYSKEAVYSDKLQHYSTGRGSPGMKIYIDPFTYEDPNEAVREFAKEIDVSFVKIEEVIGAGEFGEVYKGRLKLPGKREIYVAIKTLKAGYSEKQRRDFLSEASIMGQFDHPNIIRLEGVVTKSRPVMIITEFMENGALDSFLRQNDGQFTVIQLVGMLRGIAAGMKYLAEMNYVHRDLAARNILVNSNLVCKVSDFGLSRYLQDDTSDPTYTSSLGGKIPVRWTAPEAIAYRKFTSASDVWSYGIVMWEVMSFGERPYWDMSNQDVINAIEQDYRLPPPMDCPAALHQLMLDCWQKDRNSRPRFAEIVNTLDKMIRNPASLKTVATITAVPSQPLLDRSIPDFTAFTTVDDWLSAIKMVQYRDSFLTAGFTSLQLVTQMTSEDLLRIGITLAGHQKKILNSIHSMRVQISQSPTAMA

Ephrin type-A receptor 5 (Homo sapiens), sequence (P54756 whole entry): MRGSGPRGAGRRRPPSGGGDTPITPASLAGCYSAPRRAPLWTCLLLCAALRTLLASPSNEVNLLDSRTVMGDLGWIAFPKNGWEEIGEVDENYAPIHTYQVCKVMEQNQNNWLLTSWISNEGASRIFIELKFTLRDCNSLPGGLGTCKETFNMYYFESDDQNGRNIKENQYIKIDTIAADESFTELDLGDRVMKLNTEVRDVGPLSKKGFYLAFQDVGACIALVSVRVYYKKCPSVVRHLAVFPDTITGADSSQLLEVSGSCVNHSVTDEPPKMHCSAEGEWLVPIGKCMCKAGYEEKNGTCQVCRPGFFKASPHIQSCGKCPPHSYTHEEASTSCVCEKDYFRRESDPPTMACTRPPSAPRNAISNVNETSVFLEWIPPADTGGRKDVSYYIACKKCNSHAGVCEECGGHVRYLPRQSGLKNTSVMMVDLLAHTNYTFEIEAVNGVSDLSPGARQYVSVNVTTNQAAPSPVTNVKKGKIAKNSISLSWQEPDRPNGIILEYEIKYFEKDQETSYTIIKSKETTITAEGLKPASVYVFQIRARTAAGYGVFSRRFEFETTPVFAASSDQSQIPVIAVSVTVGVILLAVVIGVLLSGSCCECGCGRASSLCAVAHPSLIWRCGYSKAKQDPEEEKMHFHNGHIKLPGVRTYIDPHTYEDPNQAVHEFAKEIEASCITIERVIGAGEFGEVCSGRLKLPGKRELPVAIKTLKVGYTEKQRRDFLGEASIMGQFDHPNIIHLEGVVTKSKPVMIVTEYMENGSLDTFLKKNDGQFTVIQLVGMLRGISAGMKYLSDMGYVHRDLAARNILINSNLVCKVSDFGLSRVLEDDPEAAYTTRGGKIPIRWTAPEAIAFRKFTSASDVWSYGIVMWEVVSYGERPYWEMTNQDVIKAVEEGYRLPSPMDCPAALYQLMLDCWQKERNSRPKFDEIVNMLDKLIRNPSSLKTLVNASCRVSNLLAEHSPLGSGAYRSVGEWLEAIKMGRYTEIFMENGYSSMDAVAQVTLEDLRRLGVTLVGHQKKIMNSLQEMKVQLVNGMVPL
Ephrin type-A receptor 4 (Homo sapiens), sequence (P54764 whole entry): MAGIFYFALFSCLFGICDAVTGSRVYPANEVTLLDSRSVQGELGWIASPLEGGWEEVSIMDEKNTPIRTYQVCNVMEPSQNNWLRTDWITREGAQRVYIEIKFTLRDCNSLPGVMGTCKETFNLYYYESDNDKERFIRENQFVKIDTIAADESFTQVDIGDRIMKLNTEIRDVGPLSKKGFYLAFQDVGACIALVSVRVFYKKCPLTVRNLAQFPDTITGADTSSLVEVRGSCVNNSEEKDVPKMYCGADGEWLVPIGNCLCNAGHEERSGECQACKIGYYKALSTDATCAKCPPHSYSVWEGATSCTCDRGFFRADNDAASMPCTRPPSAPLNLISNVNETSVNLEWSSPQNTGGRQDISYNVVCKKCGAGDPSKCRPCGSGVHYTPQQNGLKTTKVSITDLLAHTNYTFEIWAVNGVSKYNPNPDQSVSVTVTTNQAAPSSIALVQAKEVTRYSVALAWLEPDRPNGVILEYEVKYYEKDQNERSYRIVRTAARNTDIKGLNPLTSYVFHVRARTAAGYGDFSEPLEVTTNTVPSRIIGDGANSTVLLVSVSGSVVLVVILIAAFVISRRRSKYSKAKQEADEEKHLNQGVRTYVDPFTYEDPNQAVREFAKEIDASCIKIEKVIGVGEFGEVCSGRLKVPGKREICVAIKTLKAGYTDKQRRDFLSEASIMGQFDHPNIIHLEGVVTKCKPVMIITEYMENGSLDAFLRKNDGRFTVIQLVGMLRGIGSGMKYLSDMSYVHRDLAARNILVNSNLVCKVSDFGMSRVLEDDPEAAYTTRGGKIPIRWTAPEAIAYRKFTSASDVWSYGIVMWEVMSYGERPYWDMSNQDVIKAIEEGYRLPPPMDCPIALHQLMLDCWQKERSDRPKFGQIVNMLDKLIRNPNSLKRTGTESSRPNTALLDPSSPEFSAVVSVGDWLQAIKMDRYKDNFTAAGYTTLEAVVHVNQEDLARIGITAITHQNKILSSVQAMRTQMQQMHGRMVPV
Ephrin type-A receptor 7 (Homo sapiens), sequence (Q15375 28-998 limits assumed): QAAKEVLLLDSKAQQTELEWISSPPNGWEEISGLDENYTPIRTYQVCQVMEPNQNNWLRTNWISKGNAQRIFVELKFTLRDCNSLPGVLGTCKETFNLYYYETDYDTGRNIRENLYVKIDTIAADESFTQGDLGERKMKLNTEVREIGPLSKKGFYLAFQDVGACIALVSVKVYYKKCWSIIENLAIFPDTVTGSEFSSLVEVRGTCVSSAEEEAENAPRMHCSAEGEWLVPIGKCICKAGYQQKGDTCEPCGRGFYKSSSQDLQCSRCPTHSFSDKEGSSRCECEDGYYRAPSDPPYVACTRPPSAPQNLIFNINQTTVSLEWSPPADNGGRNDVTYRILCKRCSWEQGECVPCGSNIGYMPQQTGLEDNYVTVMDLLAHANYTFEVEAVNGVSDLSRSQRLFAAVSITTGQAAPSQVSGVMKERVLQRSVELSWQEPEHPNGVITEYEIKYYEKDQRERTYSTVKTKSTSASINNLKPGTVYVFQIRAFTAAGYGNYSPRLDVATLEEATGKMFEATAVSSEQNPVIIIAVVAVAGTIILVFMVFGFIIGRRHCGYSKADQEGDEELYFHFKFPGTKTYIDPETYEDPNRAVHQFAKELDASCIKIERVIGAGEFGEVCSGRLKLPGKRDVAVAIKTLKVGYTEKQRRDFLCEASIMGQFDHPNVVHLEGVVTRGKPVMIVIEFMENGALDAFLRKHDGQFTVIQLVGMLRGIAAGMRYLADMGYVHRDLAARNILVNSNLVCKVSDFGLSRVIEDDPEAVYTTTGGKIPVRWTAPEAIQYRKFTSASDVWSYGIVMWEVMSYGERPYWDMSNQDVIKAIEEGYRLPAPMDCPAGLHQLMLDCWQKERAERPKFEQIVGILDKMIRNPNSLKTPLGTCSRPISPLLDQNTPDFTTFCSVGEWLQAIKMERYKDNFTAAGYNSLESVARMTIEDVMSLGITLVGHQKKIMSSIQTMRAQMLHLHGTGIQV

COc1ccc(CNc2nc(N(CCO)CCO)nc3c2ncn3C(C)C)cc1
residual activity [1]: 90%
residual activity [2]: 110%
residual activity [3]: 110%
residual activity [4]: 126%
residual activity [5]: 105%
residual activity [6]: 92%
residual activity [7]: 73%
residual activity [8]: 99%
residual activity [9]: 88%
residual activity [10]: 105%

Source: ChEMBL document CHEMBL2218924, “A broad activity screen in support of a chemogenomic map for kinase signalling research and drug discovery” (Biochem J, 2013)
